# From PubChem BioAssay
# In the library only some 1.4% were active in any assay of this set; here they are far more common.
# NFkB transloc inh = blocks IL-1B driven NFkB nuclear translocation in HUVEC cells; inhibition, % at 2 µM; HUVEC IL-1B NFkB p65 nuclear translocation imaging; 94,000 tested, 0.43% active; AID 796;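 active = inhibition above about 30% together with a positive call from visual inspection of the well image, limit read from the data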;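 note: nuclear over cytoplasmic p65 intensity ratio measured by imaging; 0% = IL-1B stimulated DMSO wells and 100% = unstimulated DMSO wells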
# HUVEC tox IL1B = HUVEC cytotoxicity counter-screen, IL-1B stimulated | 94,000 tested, 0.41% active | cell count reduction, % at 2 µM | HUVEC cell count loss, Hoechst imaging;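 active = cell count reduction more than 3 SD above the screen-wide mean, cut at about 70% in these data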;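 note: normalized per plate to untreated control cells as the no-loss baseline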
# MRP resist rev = MRP-mediated drug resistance reversal. H69AR cells + 2 uM doxorubicin, CellTiter-Glo, 72 h. differential viability (reversal), % at 10 µM. 85,000 tested, 0.04% active;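 active = viability drop by adding the cancer drug above about 55%, with treated viability meeting a 40% cutoff, limit read from the data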;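 note: viability without doxorubicin minus viability with 2 µM doxorubicin for each compound; larger differential means the compound sensitizes cells more to doxorubicin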
# MRP-1 activ = MRP-1 activation; H69AR cells + doxorubicin, viability rescue, CellTiter-Glo; viability increase, % at 10 µM; 140,000 tested, 0.61% active; AID 799;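 active = viability gain under doxorubicin at or above a set limit, the compound median plus 3 SD, cut at about 4.7% in these data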;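 note: MRP-1 overexpressing cells given doxorubicin 25 µM after compound pretreatment; 18-22 h compound pretreatment then 72 h with doxorubicin before readout; 0% = doxorubicin-only wells and 100% = vehicle-treated cells without doxorubicin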
# NFkB transloc pot = enhances IL-1B driven NFkB nuclear translocation; activation, % at 2 µM; AID 819; 94,000 tested, 0.3% active; HUVEC IL-1B NFkB p65 nuclear translocation imaging;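 active = activation above 40%, about the mean plus 3 SD, also judged a hit on visual image review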;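 note: percent activation is computed from the nuclear over cytoplasmic p65 intensity ratio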
# SDO1 yeast rescue = sdo1-depleted yeast growth rescue; AID 817; 140,000 tested, 0.21% active; S. cerevisiae sdo1-depleted JHY4D growth rescue, OD600 30 h; active compounds read high; pdr5 snq2 efflux-pump mutant strain; z-score at 10 µM;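 active = z-score above 3 at both the 24 hr and the 30 hr optical density reads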;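 note: z-score against mean and SD of all compound wells on the same plate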
# Active calls of the source: *; x = not tested or not shown.
SMILES,NFkB transloc inh,HUVEC tox IL1B,MRP resist rev,MRP-1 activ,NFkB transloc pot,SDO1 yeast rescue
Cc1ccc(/C=N/NC(=O)c2ccncc2)o1,x,x,x,-1.4,x,0.91
O=C(Nc1ccn(Cc2c(F)c(F)cc(F)c2F)n1)c1ccc(COc2ccc(Cl)cc2Cl)o1,-2.7,7.8,x,13.4*,2.7,-0.64
CCCOc1cccc(C2C(C(=O)c3ccco3)=C(O)C(=O)N2CCN(CC)CC)c1 (stereo not given),-48.6,-26.4,8.9,-2.3,48.6*,1.33
CNC[C@H](O)c1cccc(O)c1,x,x,-1.7,-1.3,x,1.21
O=C(c1ccco1)N1CCN(c2nc(C(F)(F)F)nc3c2nnn3Cc2ccccc2)CC1,-40.7,11.5,-9.7,-1.7,40.7*,-0.88
O=C(CSc1nc(-c2cccs2)cc(C(F)(F)F)n1)Nc1cc(OCC(F)(F)C(F)F)cc([N+](=O)[O-])c1,x,x,x,-2.3,x,-0.92
COc1ccc(CN(C)Cc2nc3scc(-c4ccccc4)c3c(=O)[nH]2)cc1OC,x,x,x,-3.5,x,-0.11
CC(C)n1nnnc1SCC(=O)c1ccc2c(c1)OCCO2,-3.2,-6.7,-2.6,-0.7,3.2,-0.13
CC1=C(C(=O)OC(C)C)C(c2cccc([N+](=O)[O-])c2)n2c(cc(=O)[nH]c2=S)N1 (stereo not given),x,x,x,3.8,x,0.59
COc1cccc(/C=N/N2C(=O)CSC2=S)c1O,x,x,x,8.0*,x,-0.82
COc1cc(C(=S)N2CCCC2)cc(Cl)c1OCC(=O)Nc1ccc(C)cc1C,x,x,x,-0.1,x,-0.64
c1ccc(-c2nnc(-c3cccc(-c4nnc(-c5ccccc5)o4)c3)o2)cc1,8.8,11.2,15.0,x,-8.8,x
COc1ccc(C(=O)NC(=S)NCc2ccc(-c3nc4ccccc4o3)cc2)cc1OC,-23.7,-29.4,-1.6,-4.1,23.7,-1.09
CC(=O)c1cccc(NC(=O)C2CCCN(S(=O)(=O)c3ccc(F)cc3)C2)c1 (stereo not given),0.3,6.3,-2.0,-1.1,-0.3,0.48
C#CCOc1ccc(Br)cc1/C=N/O,46.5*,-4.0,-2.9,-2.8,-46.5,-0.54
O=C(NCCc1csc(-c2cccnc2)n1)c1cccc2ccccc12,35.0*,78.9*,5.0,-0.5,-35.0,-0.97
CCCCOc1ccc(-c2cnc3ccccc3n2)cc1,x,x,x,1.4,x,-0.14
Cc1noc(-c2ccccc2OC(=O)c2ccccc2)n1,-53.4,1.1,8.8,-0.9,53.4*,-1.01
C/C(=N/NC(=O)Cc1ccccc1)c1ccc(C)s1,x,x,x,3.0,x,1.01
CCOC(=O)c1ccc(Nc2nc(-c3cccnc3)nc3ccccc23)cc1,-18.2,86.0*,x,-3.4,18.2,-2.01
Cc1cc(/C=C2\NC(=O)N(Cc3ccc(Cl)cc3)C2=O)c(C)n1C,x,x,x,6.2*,x,-1.17
CCc1nc(SCC(=O)N2CCC(C)CC2)c2c(=O)n(C)c(=O)n(C)c2n1,x,x,14.3,-0.2,x,-0.46
Cc1ccc(S(=O)(=O)N(C)c2cc(S(=O)(=O)N3CCC(C)CC3)c(C)cc2C)cc1,-20.7,93.7*,x,-3.0,20.7,-0.31
O=C(COc1ccc(Br)cc1)NCc1ccccn1,-40.9,-11.6,-3.9,1.6,40.9*,0.23
CCN(CC)S(=O)(=O)c1cc(NC(=O)C(=O)c2c(-c3ccccc3)cc3ccccn23)ccc1C,-11.3,23.7,5.3,6.9*,11.3,-0.34
SMILES,NFkB transloc inh,HUVEC tox IL1B,MRP resist rev,MRP-1 activ,NFkB transloc pot,SDO1 yeast rescue
COc1cc(CNC2CCC(C)C2)cc(OC)c1 (stereo not given),-10.5,89.3*,1.5,-2.0,10.5,0.6
O=C(c1ccccc1)N1CCCCC(Sc2nnc3ccccn23)C1=O (stereo not given),x,x,0.0,-2.2,x,-0.52
COC(=O)c1c(-c2ccccc2)csc1NC(=O)CSc1ncnc2sc(C)c(C)c12,-12.4,89.1*,x,1.2,12.4,0.59
Cc1ccc(OCc2nnc(SCC(=O)Nc3cccc4ccccc34)n2-c2ccccc2)cc1,-0.6,22.3,-18.9,6.3*,0.6,-0.94
Cc1ccc(C(=O)CSc2nnc(-c3ccccc3)o2)cc1,-4.9,93.0*,-1.6,2.4,4.9,0.44
CCOc1ccc(NC(=S)N2CCc3cc(OC)c(OC)cc3C2COc2ccc3c(C)cc(=O)oc3c2)cc1 (stereo not given),x,x,x,-3.0,x,0.8
Cc1cc(C(=O)NCc2ccc(S(N)(=O)=O)cc2)c(C)o1,11.9,-26.3,2.0,-1.0,-11.9,0.87
CCn1c(COc2ccc(Cl)cc2)nnc1SCc1nc2ccccc2[nH]1,6.5,-3.8,-29.9,6.8*,-6.5,-1.68
Cc1nccn1CC(O)Cn1c2ccccc2c2ccccc21 (stereo not given),-46.4,-23.3,-2.6,-2.9,46.4*,0.11
CCOC(=O)c1[nH]c(C)c(C(=O)N2CCc3ccccc32)c1C,-100.0,15.0,-14.3,-6.0,100.0*,0.29
COc1ccc(Cl)cc1N(CC(=O)NCC(C)C)S(=O)(=O)c1ccc(C)c([N+](=O)[O-])c1,x,x,x,0.1,x,-0.19
COc1cccc(/C=N/NC(=O)C(C)n2nc(C)c([N+](=O)[O-])c2C)c1O (stereo not given),x,x,x,9.0*,x,0.52
CC(C)(C)NC(=O)NC(=O)COC(=O)COc1ccc2c(c1)CCC2,x,x,-6.8,-0.7,x,0.23
COc1ccc(S(=O)(=O)Nc2cc(OC)c(NC(=O)c3ccco3)cc2OC)cc1,-43.1,-14.4,-0.1,-0.7,43.1*,-0.49
CCN(CC(=O)NC(C)C)C(=O)c1ccc(Cl)cc1,x,x,x,6.0*,x,1.52
NS(=O)(=O)c1ccc(Cc2ncc(C(F)(F)F)cc2Cl)s1,-3.0,-0.8,-4.1,-0.3,3.0,1.49
Cc1ccc(C2SCCN2C(=O)c2ccc([N+](=O)[O-])cc2)cc1 (stereo not given),x,x,x,-1.7,x,0.22
Cc1cc2nc(/N=C(\N)NC(=O)N3c4ccccc4Sc4ccccc43)nc(C)c2cc1C,x,x,x,11.6*,x,-0.73
C=CCN1C(=O)C2C(C(=O)NC3CCCCC3)C3C=CC2(O3)C1C(=O)NC1CCCC1 (stereo not given),99.5*,89.6*,0.3,0.7,-99.5,1.04
COc1ccccc1-c1nn2c(-c3ccccc3Cl)nnc2s1,x,x,-7.3,x,x,x
COc1ccc2c(c1)CCc1c(C(=O)Nc3ccc(OC)c(OC)c3)noc1-2,5.8,17.9,-5.6,-1.4,-5.8,0.33
COCCCNC(=O)Cn1nnc(-c2ccc(NC(=O)c3ccccc3F)cc2)n1,43.0*,-12.7,8.4,1.5,-43.0,-0.78
CCOC(=O)c1cnc2ccc(C)cc2c1Sc1ccccc1C(=O)OC,-2.5,-43.2,x,-6.9,2.5,-0.68
OCCN=C1CCCc2c1[nH]c1ccc(Br)cc21,-2.6,-15.6,x,5.2*,2.6,-0.32
Cc1ccc(-c2nnc(-c3ccccc3)o2)cc1,71.8*,9.7,4.3,-1.5,-71.8,-1.07
Cc1ccc(OCc2nc(-c3ccc(Cl)cc3)n[nH]2)cc1,17.7,-0.3,7.5,5.4*,-17.7,-1.97
CCOC(=O)c1cc(-c2ccccc2)sc1NC(=O)C(C)N1C(=O)c2ccccc2C1=O (stereo not given),x,x,x,2.6,x,0.42
